High-throughput results as filed in PubChem BioAssay.
An excerpt weighted towards active compounds, which were near 3.5% of everything screened.
CHRM1 PAM: potentiates human M1 receptor response to acetylcholine. P11229. CHO-K1 hM1, Fluo-8 calcium fluorescence, ACh EC20; 0% = ACh EC20, 100% = maximal ACh. activation, % at 3 µM. actives 0.088% (n = 360,000). AID 588819; in the data active = activation above about 19%, passing the limit was not always enough
Target sequence (P11229 whole entry, looked up): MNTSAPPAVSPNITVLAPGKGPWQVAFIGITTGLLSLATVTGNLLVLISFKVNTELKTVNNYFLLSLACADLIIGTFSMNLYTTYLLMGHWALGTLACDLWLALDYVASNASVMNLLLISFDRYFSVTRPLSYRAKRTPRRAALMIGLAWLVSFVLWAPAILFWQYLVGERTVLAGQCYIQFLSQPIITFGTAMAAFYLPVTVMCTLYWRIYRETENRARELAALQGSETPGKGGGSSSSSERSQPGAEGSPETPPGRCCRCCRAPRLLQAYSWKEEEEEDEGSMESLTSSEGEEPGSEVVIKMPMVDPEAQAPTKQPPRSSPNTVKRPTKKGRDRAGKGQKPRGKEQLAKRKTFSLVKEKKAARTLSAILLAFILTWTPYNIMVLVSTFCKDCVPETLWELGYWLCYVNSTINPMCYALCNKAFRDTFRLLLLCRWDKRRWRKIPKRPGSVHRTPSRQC
Myeloid diff MLP: promotes myeloid progenitor differentiation; ER-HoxA9 myeloid progenitors, lysozyme-GFP differentiation, flow cytometry; calls only at 10 µM; actives 1% (n = 360,000);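 active = normalized GFP-positive differentiation at or above the plate's own cutoff, the solvent-only control mean plus 3 SD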;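 also: cells exposed to compound for four days before flow analysis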
M1 antag: antagonists of human M1 muscarinic receptor; inhibition, % at 3 µM; CHO-K1 hM1, Fluo-8 calcium fluorescence, ACh EC80 antagonist; actives 1.3% (n = 360,000); P11229; AID 588852;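 active = percent inhibition above its own plate's cutoff, namely the mean of that plate's compound wells plus 3 SD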;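 also: peak over basal fluorescence ratio during 140 s after agonist addition; 0% = ACh EC80 plus DMSO and 100% = DMSO alone without agonist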
ATG4B inh: ATG4B (human) cysteine protease inhibition | Q9Y4P1 | ATG4B cleavage of LC3-PLA2, NBD-HPC fluorescence, 1 h | inhibition, % at 8.33 µM | actives 0.51% (n = 340,000) | AID 504462; in the data active = inhibition above about 40%
SKN-1 block: blocks SKN-1 activity in C. elegans | C. elegans VP596 Pgst-4::GFP/RFP ratio, acrylamide-induced, 24 h | AID 624304 | inhibition, % at 21.8 µM | actives 0.49% (n = 360,000);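 active = interference check ratio from 0.5 to 1.5 plus GFP to RFP signal ratio inhibition reaching or exceeding a fixed threshold, cut at about 30% in these data, passing the limit was not always enough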
M1 ag: activates human CHRM1 receptor; P11229; CHO-K1 hM1, Fluo-8 calcium fluorescence, agonist mode; 0% DMSO, 100% acetylcholine EC100; activation, % at 3 µM; actives 0.33% (n = 360,000); AID 588814;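 active = activation above the run's mean compound activation plus 3 SD, cut at about 16% in these data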;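 also: peak over basal fluorescence ratio within a 140 s kinetic read after compound addition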
Starred values were filed as active, the others as inactive; i = inactive; u = inconclusive; x = no result shown; + = active, no number.

SMILES	CHRM1 PAM	Myeloid diff MLP	M1 antag	ATG4B inh	SKN-1 block	M1 ag
COc1ccc(N2CC(C(=O)N3CCC(c4nc5ccccc5[nH]4)CC3)CC2=O)cc1 (stereo not given)	-1.2	i	-9.8	-15.7	0.4	-5.3
O=C1CC(N2CCN(C/C=C/c3ccccc3)CC2)C(=O)N1Cc1cccs1 (stereo not given)	-24.2	i	87.3*	0.1	21.9	-8.2
O=C(NCC(c1ccco1)N1CCCCC1)c1ccc([N+](=O)[O-])s1 (stereo not given)	-9.5	+	17.4	-19.1	-6.3	-8.7
COc1ccc(CN2CCCC(C(=O)c3ccc4c(c3)OCO4)C2)c(F)c1 (stereo not given)	-23.2	i	93.3*	19.8	16.5	-3.1
CCOC(=O)Nc1ccc2c(c1)N(C(=O)CN(CC)CC)c1ccccc1C=C2	-35.3	i	72.4*	-3.1	-0.6	-15.2
CSCCC(C(=O)Nc1c(C)cccc1C)n1c(-c2cnc(C)cn2)nc2ccccc21 (stereo not given)	x	i	x	x	1.4	x
Fc1ccc(CN2CCN(C(c3ccccc3)c3ccccc3)CC2)cc1	-26.7	i	36.1*	1.0	3.5	-8.5
O=C(NCc1ccncc1)C(=O)NCC1OCCN1S(=O)(=O)c1ccc(F)cc1 (stereo not given)	-4.8	i	-5.3	2.1	15.7	-3.4
Cc1cccc(C)c1NC(=O)C1CCCN(CCCc2ccccc2)C1 (stereo not given)	-24.0	i	96.6*	-4.0	5.0	-7.1
O=C(COC(=O)/C=C/c1ccccc1[N+](=O)[O-])Nc1ccc(S(=O)(=O)N2CCOCC2)cc1	1.8	i	-8.8	-6.4	10.2	2.1
O=C(/C=C/c1cccs1)c1ccc(Br)cc1	9.2	i	-16.9	15.1	37.2*	-1.7
O=C(Nc1ccc(Cn2cccn2)cc1)c1ccc(COc2ccc(Br)cc2)cc1	2.0	i	-2.7	-9.6	-1.4	-4.7
CN1CCN(CCC(=O)N2c3ccccc3Sc3ccc(Cl)cc32)CC1	-27.3	i	57.4*	-9.7	-18.6	-7.2
CC(NC(=O)C(=O)NCCN1CCN(C(=O)c2ccccc2Br)CC1)c1ccccc1 (stereo not given)	3.5	i	4.8	-6.7	18.1	-4.4
CC1(C)CNc2cc(N)ccc2S1	11.3	+	-10.7	-14.9	-3.9	-6.9
COc1ccccc1N1CCN(C(c2cccs2)C(C)NC(=O)C(=O)N2CCOCC2)CC1 (stereo not given)	-4.0	i	9.3	-8.2	5.9	-2.9
O=c1[nH]c(Cc2ccccn2)nc2scc(-c3ccc(Cl)cc3)c12	4.8	i	-5.2	4.0	5.9	25.7*
CCN(CC)c1ccc(/C=C/c2cc(-c3ccccc3)c3ccccc3n2)cc1	-2.0	+	36.3*	5.7	48.7	18.0*
CCC(C)NCCOCCOc1ccc(F)cc1 (stereo not given)	2.9	i	-14.1	9.7	3.4	-6.0
CN(CCc1ccccn1)Cc1ccc(Cl)c(Cl)c1	2.9	i	-12.0	3.2	-5.0	-6.9
CC1(C(=O)NS(=O)(=O)c2cccc(OC(F)F)c2)CCN1C(=O)CC1CCCC1 (stereo not given)	-2.1	i	3.9	x	18.4	-1.1
CC1CCCCN1CCNC(=O)c1ccc2c(c1)N(Cc1ccccc1F)C(=O)c1ccccc1S2=O (stereo not given)	-18.4	i	47.8*	-1.1	-1.2	-3.5
O=c1c2c([nH]n1-c1ccccc1)CCSC2	4.1	i	-5.3	-2.9	8.2	-0.3
CC(C(=O)c1ccc(-c2ccccc2)cc1)[n+]1cccc(NC(=O)c2ccccc2)c1 (stereo not given)	-25.0	i	49.6*	7.1	3.0	-8.8
CC(Oc1ccc(Cl)cc1)C(=O)Nc1ccc(S(=O)(=O)N2CCOCC2)cc1 (stereo not given)	-3.3	i	8.4	-6.8	-2.1	38.0*
SMILES	CHRM1 PAM	Myeloid diff MLP	M1 antag	ATG4B inh	SKN-1 block	M1 ag
CN1C(=O)/C(=C/c2ccc(OCc3ccc(F)cc3)cc2)N(C)C1=S	6.9	i	-12.6	-2.4	-2.0	-2.5
CC1CCCCN1Cc1c(O)ccc2c(=O)c(-c3nc4ccccc4s3)c(N)oc12 (stereo not given)	10.5	u	-8.1	-29.0	80.7*	-9.2
COc1ccccc1NC(=O)CCC(=O)c1ccc(-c2ccccc2)cc1	8.1	+	6.6	-2.5	-8.9	1.4
Cc1ccc([C@H]2C[C@@H](n3cc(COC(=O)c4ccccc4)nn3)[C@H](O)CN2C(=O)c2cccs2)cc1	12.7	i	-13.0	x	-3.7	5.2
CS(=O)(=O)c1nc(S(=O)(=O)c2ccc(Cl)cc2)c(N2CCN(CCO)CC2)s1	2.5	+	3.1	-11.8	3.4	-0.2
O=C(/C=C/c1cccc(C(F)(F)F)c1)NNC(=O)c1ccncc1	12.3	i	-15.5	-4.0	8.6	-1.0
CCn1nc(CCC(=O)O)c2ccccc2c1=O	7.2	i	-5.4	-9.8	41.0*	-4.8
COC(=O)c1ccc(CC2(C)C(=O)Nc3ccc(-c4cccc(C(F)(F)F)c4)cc32)o1 (stereo not given)	13.9	i	-13.2	x	39.1*	4.1
O=C1c2ccccc2-c2onc3c(N4CCN(CCO)CC4)cc(N4CCN(C(=O)c5ccco5)CC4)c1c23	3.6	+	2.2	27.2	53.9	-5.2
O=c1onc(-c2ccccc2)n1-c1cc(Cl)cc(Cl)c1	13.9	i	-22.3	1.4	9.7	-3.1
CCOC(=O)N1CCN(C(=O)C(=O)NN)CC1	9.7	i	-12.8	-0.3	6.9	1.3
O=C(c1ccc(F)cc1)N1CCN(C(=O)c2cccnc2)CC1	2.9	i	-9.8	-3.9	18.4	-1.6
Cc1cccc(C)c1NC(=O)C1(N2C(=O)CC2c2ccccc2)CCCCC1 (stereo not given)	8.1	i	-6.4	-4.1	-1.0	-5.4
CC1CCN(CCOc2cccc(Br)c2)CC1	-5.3	i	9.1	-0.4	3.1	-8.8
O=C(O)C1=CC[C@@H](c2ccc(Cl)cc2)N(S(=O)(=O)c2ccc(Cl)cc2)[C@H]1c1ccc(Br)cc1	3.7	i	-4.7	26.8	6.2	-5.7
Cc1sc2ncnc(N3CCN(S(=O)(=O)c4ccc(F)cc4)CC3)c2c1C	-16.8	i	29.4*	-2.1	7.0	-6.0
CCc1cccc(C)c1NC(=O)C1CCCN1C(=O)NCc1ccccc1 (stereo not given)	11.7	i	-10.5	-0.2	3.2	-4.3
CN1CCN(c2nc3c(c(=O)[nH]c(=O)n3C)n2Cc2cccc(Br)c2)CC1	21.7	i	-34.8	-2.0	10.7	-8.4
COc1cccc(C2c3cc4c(cc3OC(N3CCOCC3)C2C)OCO4)c1O (stereo not given)	1.9	+	-10.2	-3.3	-5.7	-1.1
O=C1/C(=C\c2ccc(C(F)(F)F)cc2)CSc2sccc21	5.8	i	-16.4	-0.8	36.5*	-2.4
